{
  "source": "PubChem BioAssay (Tox21)",
  "note": "Records with an inconclusive call do not appear. Where a call stands in place of a potency, no number is given. The source made the active and inactive calls. The call rests on the fitted dose curve. Potency means the concentration at half of the fitted maximal effect.",
  "data": [
    {"assay": "qHTS assay for small molecule agonists of the antioxidant response element (ARE) signaling pathway - cell viability counter screen (AID 743203); further: nearly all actives have a fitted effect of over 55% in size", "conditions": "ARE-bla HepG2 viability, CellTiter-Glo luminescence, 16 h; series mostly up to 73.3 µM", "from_the_text": "National Center for Advancing Translational Sciences [NCATS]\nNIH Chemical Genomics Center [NCGC]\nU.S. Environmental Protection Agency [EPA]\nNational Institutes of Environmental Health Sciences [NIEHS]\nNational Toxicology Program [NTP]\nU.S. Food and Drug Administration [FDA]\nOxidative stress has been implicated in the pathogenesis of a variety of diseases ranging from cancer to neurodegeneration. The antioxidant response element (ARE) signaling pathway plays an important role in the amelioration of oxidative stress. The CellSensor ARE-bla HepG2 cell line (Invitrogen) can be used for analyzing the Nrf2/antioxidant response signaling pathway. Nrf2 (NF-E2-related factor 2) and Nrf1 are transcription factors that bind to AREs and activate these genes. The CellSensor ARE-bla Hep G2 cell line contains a beta-lactamase reporter gene under control of the Antioxidant Response Element (ARE) stably integrated into HepG2 cells. The activation of the report gene under culture conditions can be detected by fluorescence intensity. This cell line has been used to screen the Tox21 10K compound library to identify agonists that induce oxidative stress. The cytotoxicity of the Tox21 compound library against the ARE-bla cell line was tested in parallel by measuring the cell viability using CellTiter-Glo assay (Promega, Madison, WI) in the same wells.\nTox21 Assay Protocol Summary:\nARE-bla HepG2 cells were dispensed at 2,000 cells/5 ul/well in 1536-well white wall/solid bottom plates using a Multidrop Combi (ThermoFisher Scientific, Waltham, MA) dispenser. After the assay plates were incubated at 37C/5% CO2 for 5 hrs, 23 nL of compounds dissolved in DMSO, positive controls or DMSO only was transferred to the assay plate by a pintool work station (Kalypsys, San Diego, CA). The plates were incubated at 37C/5% CO2 for 16 hrs, followed by addition of 4 ul/well of CellTiter-Glo reagent into the assay plates using a Flying Reagent Dispenser (Aurora Discovery, San Diego, CA). After 30 min incubation at room temperature, the luminescence intensity in the assay plates was measured using a ViewLux (PerkinElmer, Shelton, CT) plate reader.", "values": [
      {"compound": "CN(C)C(=O)C1(N2CCCCC2)CCN(CC[C@@]2(c3ccc(Cl)c(Cl)c3)CN(C(=O)c3ccccc3)CCO2)CC1", "Potency": "20.3 µM (active)"},
      {"compound": "Cc1cc(CCN2CCN(c3nsc4ccccc34)CC2)cc2c1NC(=O)CC2(C)C", "Potency": "21.7 µM (active)"},
      {"compound": "Cc1[nH]nc2c1N=C(c1ccccc1Cl)c1cc([N+](=O)[O-])ccc1N2", "Potency": "15.4 µM (active)"},
      {"compound": "O=Cc1cc(O)ccc1Br", "Potency": "inactive"},
      {"compound": "CC(C)n1nc(-c2cc3cc(O)ccc3[nH]2)c2c(N)ncnc21", "Potency": "inactive"},
      {"compound": "CC(=O)SC[C@@H](Cc1ccccc1)C(=O)NCC(=O)OCc1ccccc1", "Potency": "inactive"},
      {"compound": "CCCCCCCCCCCCCCCCCC[N+](C)(C)C", "Potency": "48.7 µM (active)"},
      {"compound": "CC/C(=C(\\c1ccc(O)cc1)c1ccc(OCCN(C)C)cc1)c1ccccc1", "Potency": "15.4 µM (active)"},
      {"compound": "CCCCC(CC)COP(=O)(O)OCC(CC)CCCC", "note": "(stereo not given)", "Potency": "61.1 µM (active)"},
      {"compound": "CC1=C(C(=O)OC(C)C)C(c2cccc([N+](=O)[O-])c2)C(C(=O)OC2CN(C(c3ccccc3)c3ccccc3)C2)=C(N)N1", "note": "(stereo not given)", "Potency": "23.7 µM (active)"},
      {"compound": "CSc1ccc(/C=C2/C(C)=C(CC(=O)O)c3cc(F)ccc32)cc1", "Potency": "inactive"},
      {"compound": "O=c1[nH]sc2cc(Cl)ccc12", "Potency": "inactive"},
      {"compound": "CCCCCCCC/C=C/CCCCCCCC1=NCCN1CCO", "Potency": "24.3 µM (active)"},
      {"compound": "Oc1ccc2cc(SSc3ccc4cc(O)ccc4c3)ccc2c1", "Potency": "inactive"},
      {"compound": "O=C1CCCc2c1cc1ccc3cccc4ccc2c1c34", "Potency": "inactive"},
      {"compound": "C1CCCC1", "Potency": "inactive"},
      {"compound": "O=CC=C(c1ccccc1)c1ccccc1", "Potency": "inactive"},
      {"compound": "C[C@]12CCC(=O)C=C1CC[C@@H]1[C@@H]2[C@@H](O)C[C@@]2(C)[C@H]1CC[C@]2(O)C(=O)COC(=O)CCC(=O)O", "Potency": "inactive"},
      {"compound": "O=C1C=CC(=O)N1", "Potency": "62.8 µM (active)"},
      {"compound": "Clc1ccc2n[nH]nc2c1", "Potency": "inactive"},
      {"compound": "CCN(C(=O)N(CC)c1ccccc1)c1ccccc1", "Potency": "inactive"},
      {"compound": "Oc1ccc(N=Nc2ccccc2)cc1", "Potency": "inactive"},
      {"compound": "C[C@@H](NCCCc1cccc(C(F)(F)F)c1)c1cccc2ccccc12", "Potency": "29.8 µM (active)"},
      {"compound": "Cc1cc(O)c(Cl)c(C)c1Cl", "Potency": "30.6 µM (active)"},
      {"compound": "CCN(Cc1cccnc1)C(=O)c1cccc(Cl)c1[C@]1(C)C(=O)N(Cc2ccc(OC)cc2OC)c2ccc(Cl)cc21", "Potency": "5.09 µM (active)"},
      {"compound": "CCCN(CCC)c1c([N+](=O)[O-])cc(C(F)(F)F)c(N)c1[N+](=O)[O-]", "Potency": "60.9 µM (active)"},
      {"compound": "O=C(Nc1cccc([N+](=O)[O-])c1)c1cc2ccccc2cc1O", "Potency": "inactive"},
      {"compound": "CC(C)(C)C(=O)OCOC(=O)[C@@H]1N2C(=O)[C@@H](NC(=O)[C@H](N)c3ccccc3)[C@H]2SC1(C)C", "Potency": "inactive"},
      {"compound": "N#CC1(c2ccc(F)cc2)CCC(=O)CC1", "Potency": "inactive"},
      {"compound": "N=C1C=CC(=C(c2ccc(N)cc2)c2ccc(N)cc2)C=C1", "Potency": "61.1 µM (active)"},
      {"compound": "O=C(OCC1CO1)C1CCCCC1C(=O)OCC1CO1", "note": "(stereo not given)", "Potency": "inactive"},
      {"compound": "Nc1ccc(N)c2ccccc12", "Potency": "0.611 µM (active)"},
      {"compound": "Oc1ccc2c(c1)-c1ccccc1C2", "Potency": "inactive"},
      {"compound": "Nc1nc2ccccc2n1Cc1ccc(F)cc1", "Potency": "inactive"},
      {"compound": "Cc1nc(-c2ccc3c(c2)CCN(CCC2CCC(NC(=O)/C=C/c4ccc(F)cc4)CC2)CC3)no1", "note": "(stereo not given)", "Potency": "inactive"},
      {"compound": "CC1=NC(C)OC1C", "note": "(stereo not given)", "Potency": "inactive"},
      {"compound": "Cc1cc(N)c(S(=O)(=O)O)cc1Cl", "Potency": "inactive"},
      {"compound": "CCCCCCCCCCn1cc[n+](CCCCCCCCCC)c1C", "Potency": "19.4 µM (active)"},
      {"compound": "CCc1cc(SCc2sc(-c3ccc(C(F)(F)F)cc3)nc2CN2CCN(c3ccc(OC)cc3)CC2)ccc1OCC(=O)O", "Potency": "15.4 µM (active)"},
      {"compound": "COc1cc(/C=C/C(=O)O[C@H]2CC[C@]34C[C@]35CC[C@]3(C)[C@@H]([C@H](C)CCC=C(C)C)CC[C@@]3(C)[C@@H]5CC[C@H]4C2(C)C)ccc1O", "Potency": "inactive"}
    ]}
  ]
}
